Out of some 220,000 compounds screened, about 910 (0.41%) were called active. The sample holds actives, similar compounds and a random draw of the others, so the mix is not that of the screen. Measured potencies and affinities stand elsewhere. A number with no mark means an inactive call.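 How the source made its calls: active means primary inhibition above the hit cutoff, then over 50% inhibition at one or more dose response concentrations (cut at about 23% in these data, passing the limit was not always enough); inconclusive means conflicting primary data, or primary hits not chosen for dose response; inactive means low primary inhibition, or under 50% at every dose.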

This passage reports inhibition results from PubChem BioAssay AID1445 (SRMLSC, 2008).

Aminopeptidase N (Plasmodium falciparum (isolate 3D7)), sequence (O96935 whole entry, looked up): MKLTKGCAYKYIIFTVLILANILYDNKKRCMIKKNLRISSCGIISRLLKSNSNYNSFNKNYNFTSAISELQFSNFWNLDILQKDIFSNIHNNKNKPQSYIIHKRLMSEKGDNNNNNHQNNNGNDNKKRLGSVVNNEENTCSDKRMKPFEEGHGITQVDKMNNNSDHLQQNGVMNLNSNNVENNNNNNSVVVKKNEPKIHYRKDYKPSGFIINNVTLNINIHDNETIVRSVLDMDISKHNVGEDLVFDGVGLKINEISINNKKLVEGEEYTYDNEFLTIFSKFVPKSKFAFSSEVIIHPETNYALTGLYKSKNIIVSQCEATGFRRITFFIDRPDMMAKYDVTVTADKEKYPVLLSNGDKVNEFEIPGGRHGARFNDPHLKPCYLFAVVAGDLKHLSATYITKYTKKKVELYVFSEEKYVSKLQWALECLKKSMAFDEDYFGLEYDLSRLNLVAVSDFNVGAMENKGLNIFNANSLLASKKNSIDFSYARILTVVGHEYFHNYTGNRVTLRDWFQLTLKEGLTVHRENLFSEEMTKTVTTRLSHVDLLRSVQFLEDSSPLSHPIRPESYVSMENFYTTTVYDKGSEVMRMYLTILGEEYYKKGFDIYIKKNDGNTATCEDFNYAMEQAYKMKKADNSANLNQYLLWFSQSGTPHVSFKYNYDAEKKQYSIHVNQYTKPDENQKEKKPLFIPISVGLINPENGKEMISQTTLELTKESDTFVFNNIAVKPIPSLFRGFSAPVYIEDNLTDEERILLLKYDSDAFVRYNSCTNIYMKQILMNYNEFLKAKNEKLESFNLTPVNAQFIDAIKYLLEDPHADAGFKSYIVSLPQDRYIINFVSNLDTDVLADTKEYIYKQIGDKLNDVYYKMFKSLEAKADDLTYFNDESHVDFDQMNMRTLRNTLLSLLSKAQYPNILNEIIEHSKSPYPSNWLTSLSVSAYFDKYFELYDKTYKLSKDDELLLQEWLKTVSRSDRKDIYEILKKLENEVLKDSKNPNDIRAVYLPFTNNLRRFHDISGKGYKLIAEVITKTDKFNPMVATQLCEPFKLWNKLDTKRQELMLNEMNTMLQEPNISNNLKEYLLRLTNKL

This assay addresses Aminopeptidase N (Plasmodium falciparum (isolate 3D7)) (UniProt O96935). As to the kind of experiment: P. falciparum M1AAP inhibitors, biochemical, fluorogenic H-Leu-NHMec substrate, 1536-well (AID 1445).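 Further: plate controls were DMSO full reaction for no effect and no enzyme background for full effect.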 The following applies: recombinant M1AAP, H-Leu-NHMec fluorogenic kinetic assay; at 30 µM, stronger effect = higher value unless noted.
For orientation: inhibition means the drop in the measured response relative to a control, in per cent. With `CN(C)CCCNc1oc(-c2ccccc2)nc1C#N`, the inhibition was 5.83%. As for `CCC1CCc2[nH]nc(C(=O)O)c2C1` (centres undefined), the figure is 7.24%. As for `COc1ccc(NC(=O)Nc2ccccc2)cc1S(=O)(=O)N1CCCCC1`, the figure is -0.57%. As for `Cc1ccc(C2C=C(c3ccccc3)Nc3nc(N4C(=O)CCC4=O)nn32)cc1` (centres undefined), the figure is 4.75%; as for `Cc1c(Cl)cccc1NC(=S)NCCc1ccccn1`, 20.7%.

As for `C/C(N)=C(/C#N)C(=O)COC(=O)Cc1coc2cc(C)ccc12`, the inhibition was 4.44%. With `O=C(NC1CCCC1)C1CCC(=O)N1C1CCCC1` (centres undefined) the figure was 6.41%; with `Cc1cccc(NC(=O)NCc2ccc3c(c2)OCO3)c1C`, -4.45%. With `O=C(c1ccc(C(F)(F)F)cc1)C1CCCN(C(=O)CN2C(=O)CSC2=O)C1` (centres undefined) the figure was -2.21%. With `Cc1ccc(N2C(=O)CC(Sc3nc(-c4ccccc4)c4cc(Cl)ccc4n3)C2=O)c(C)c1` (centres undefined) the figure was 8.91%; with `O=C(CN1C(=O)S/C(=C\c2ccccc2)C1=O)NNC(=O)c1ccccc1O`, 6.38%.

In the case of `O=C(Nc1ccc2nc(-c3ccccn3)[nH]c2c1)C1CCCCC1`, the inhibition was -0.77%.

`COc1cc(/C=C2\SC(=S)N(Nc3ccccc3)C2=O)cc(OC)c1OC`: the inhibition was 0.45%.

For the molecule `O=C(NCc1ccccn1)C1CCN(S(=O)(=O)c2cc(Cl)ccc2Cl)CC1`, the inhibition is 3.1%. With `COCCNC(=O)CN(C(=O)Cn1nnc2ccccc21)c1ccccc1` the figure was 6.84%; with `Oc1ccc(Cl)cc1C=Nc1ccccc1Br`, 1.39%; with `COc1cc2c(cc1OC)CN(C(=O)CSc1n[nH]c(N)n1)CC2`, 0.58%. As for `CC(C)CN1C(=O)/C(=C/c2c(N3CCc4ccccc4C3)nc3ccccn3c2=O)SC1=S`, the figure is 2.88%. Turning to `CN(C)c1ccc(NC(=O)c2sc(SCC(=O)Nc3ccc(Br)cc3)nc2N)cc1`, the inhibition was 4.44%.

Consider `Cc1cccc(C)c1NC(=O)c1sc(Cl)nc1C`, for which the inhibition is -2.07%. As for `CN1CCN(c2ccc(NC(=O)c3ccccc3Br)cc2)CC1`, the figure is 3.56%. As for `N=C1/C(=C\c2coc3ccccc3c2=O)C(=O)N=C2SC=CN12`, the inhibition is 52.2%. As for `COc1cccc(C(=O)Nc2cc(C(=O)NCCc3ccccc3)ccc2Cl)c1`, the figure is 24.9% (active); as for `COc1ccc(S(=O)(=O)Nc2ccc(O)c3ccccc23)cc1`, 5.24%. As for `Cc1ccc(N2C(=O)/C(=C\c3ccco3)SC2=S)cc1`, the figure is 2.77%; as for `Cc1ccc2oc(=O)n(Cc3ccccc3OC(C)C)c2c1`, 1.91%; as for `CCOC(=O)c1c(NC(=O)C2CCCO2)sc(C)c1C` (centres undefined), 2.42%. For the molecule `O=S(=O)(c1ccccc1)N1CCCC1c1cccs1` (centres undefined), the inhibition is 0.58%. As for `O=C(Cc1ccc(-c2ccccc2)cc1)NCc1ccccc1`, the figure is -0.4%; as for `CC(C)C(=O)NCCc1nc2ccccc2n1CCCOc1ccc(Cl)cc1`, 10.4%.

For `CCCc1nc2ccccc2c(=O)n1/N=C/c1ccc(O)cc1`, the inhibition is -1.67%. For the molecule `Cc1ccc(-c2cc(C(=O)O)c3ccccc3n2)c(C)c1`, the inhibition is 3.63%. With `CCOCCCNc1nc2c(C)cccn2c(=O)c1/C=C1\SC(=S)N(CC(C)C)C1=O` the figure was -0.56%; with `COCCN(C(=O)c1csnn1)C(C(=O)NC1CCCCC1)c1sccc1C` (centres undefined), 21.1%; with `Cc1nnc(SCC(=O)NCCN2C(=O)CSC2=O)s1`, 2.17%. With `COC(=O)c1c(C)oc(C)c1S(=O)(=O)N1CCCCC1` the figure was 0.96%; with `O=C(CSc1ncn[nH]1)Nc1ccccc1-c1ccccc1`, -4.4%; with `CS(=O)(=O)N(Cc1ccc(C(=O)NC2CCCCC2O)cc1)c1ccccc1` (centres undefined), 4.69%.

Turning to `O=[N+]([O-])c1ccc(C[n+]2cc(-c3ccccc3)n3c2CCCCC3)cc1`, the inhibition was -1.78%. As for `CC(C)c1cc(C(=O)Nc2sc3c(c2C#N)CCC3)no1`, the inhibition is 20.6%. With `Cc1cccc(NC(=S)NC(NC(=O)c2ccco2)C(Cl)(Cl)Cl)c1` (centres undefined) the figure was 18.2%.

With `CC(=O)N1N=C(c2ccc(C)cc2)CC1c1ccco1` (centres undefined), the inhibition was 6.1%. As for `CN(C)CCNC(=O)NC1CCCCC1`, the figure is 4.13%; as for `CCOc1ccc(NC(=O)CN(C)C(=O)C2CCCC2)cc1OCC`, 8.15%.

As to `COc1ccc(-c2nnn(CC(=O)N(CC(=O)NCCC(C)C)Cc3cccs3)n2)cc1OC`, the inhibition is 13.8%.

Regarding `COc1ccc(-n2c(C)cc(/C=C(\C#N)C(=O)NCc3ccco3)c2C)cc1`, the inhibition was 9.23%.

Take `CCCNC(=O)NCCc1c(C)[nH]c2ccccc12`: the inhibition is 23.5% (active). `Cc1cc(C)cc(OCC(=O)N(Cc2cccs2)C2CCS(=O)(=O)C2)c1` (centres undefined): the inhibition is 2.35%. With `Cc1c(C(c2ccc(O)cc2)c2c(C)n(C)n(-c3ccccc3)c2=O)c(=O)n(-c2ccccc2)n1C` the figure was -4.97%; with `Cc1nnc(SCC(=O)Nc2sc3c(c2C(N)=O)CCCC3)[nH]c1=O`, 11.5%; with `CCOC(=O)c1[nH]c2ccc(Br)cc2c1NC(=O)CCN1CCOCC1`, 4.62%. `O=C(CSc1nccn1-c1ccc(Cl)cc1)Nc1ccc2c(c1)OCO2`: the inhibition was 1.54%. With `CCOc1ccccc1OCC(=O)Nc1nnc(C)s1` the figure was 0.54%; with `COCc1c(C(=O)OC)nnn1-c1ccccc1`, -5.18%. Turning to `CCOC(=O)c1cc2sccc2n1CC(=O)OC`, the inhibition is 5.03%. As for `CC(=O)NC(=S)Nc1ccc([N+](=O)[O-])cc1C`, the inhibition was 3.35%. As for `COc1cc(/C=C2\SC(c3ccc(C)cc3)=NC2=O)cc(OC)c1OC`, the figure is -0.48%; as for `O=C1/C(=C/C=C/c2ccco2)SC(=S)N1c1ccc(O)cc1`, 15.5%.

For the molecule `COc1cccc(C(=O)Nn2c(C)nnc2-n2nc(C)cc2C)c1`, the inhibition is 8.95%. With `CN(Cc1nc(-c2ccccn2)no1)S(=O)(=O)c1ccc(Cl)cc1`, the inhibition is 0.8%. As for `Cc1ccc(Cn2ccc(NC(=O)c3noc4c3CCc3ccccc3-4)n2)cc1`, the figure is 8.24%. Take `CSc1nc2c(c(=O)n1C)SC(C)C2` (centres undefined): the inhibition is 1.34%. With `CCCCCCOc1ccc(C(=O)NCCCn2ccnc2)cc1` the figure was -4.66%; with `CCCCN1CNC(=S)N(c2ccccc2OCC)C1`, 1.13%.

Take `CC(=O)N1CCN(c2ccc(Oc3nnnn3-c3ccccc3)cc2)CC1`: the inhibition is 2.19%. As to `CC1(CC(=O)N/N=C/c2cc(Br)c(O)cc2O)OCCO1`, the inhibition is 31.5% (active). As for `CCOC(=O)C(NC(=O)CC)(Nc1ccccc1OC)C(F)(F)F` (centres undefined), the figure is -0.34%; as for `CN1C(=O)/C(=N\OC(=O)c2cccc3ccccc23)c2ccccc21`, 5.56%. As for `O=S(=O)(NCc1ccccn1)c1cccc2nsnc12`, the figure is 3.36%; as for `Cc1ccc(S(=O)(=O)NC(=O)c2ccc(Br)o2)cc1`, 0.41%. With `Cc1ccc(SCc2[nH]nc3c2C2(C(=O)N(C)c4ccccc42)C(C#N)=C(N)O3)cc1` (centres undefined) the figure was 5.03%; with `CCOC(=O)CSc1nnc(CNC(=O)c2cccs2)n1CCc1ccccc1`, -4.29%; with `COc1ccccc1NC(=O)CN1CCN(C(=O)c2ccco2)CC1`, 1.53%.

With `Cn1cnnc1SC1CCCCC1NS(=O)(=O)c1ccccc1` (centres undefined), the inhibition is -1.9%.

On to `N#Cc1c(NC(=O)Cn2c(=O)oc3ccccc32)oc(-c2ccccc2)c1-c1ccccc1`, for which the inhibition was 4.71%. As for `N#Cc1nc(Cc2cccc3ccccc23)oc1NCCCN1CCOCC1`, the inhibition was 6.12%. Regarding `Cc1ccc(CN2CCN(C(=O)C3CCC3)CC2)cc1`, the inhibition was 27.7% (active). As for `CCn1c(SCC(=O)NCCc2ccccc2)nnc1-c1cccs1`, the figure is 8.15%; as for `CC1(C)CC(=O)C(/C=N/n2cnc3ccccc3c2=O)=C(O)C1`, 11.3%. As for `Cn1cc(/C=N/NC(=O)c2cc3cc(Br)ccc3o2)c2ccccc21`, the figure is 4.78%; as for `O=C(N=Nc1c(O)[nH]c2ccccc12)c1cccc(S(=O)(=O)Nc2ccccc2Cl)c1`, 13.3%. As to `CC(C)CN(C(=O)CSc1nnc2ccccn12)c1c(N)n(CC(C)C)c(=O)[nH]c1=O`, the inhibition is 6.58%. With `COc1ccccc1CNC(=O)C1CCCN(S(=O)(=O)c2cnc[nH]2)C1` (centres undefined) the figure was 23.9% (active); with `COc1ccc(CNC(=O)c2csc(Cc3ccccc3)n2)cc1`, 2.78%; with `O=C(CSc1nnc(-c2ccncc2)n1C1CCCCC1)Nc1ccccc1`, 0.45%. As for `CN1CCN(c2oc(/C=C/c3ccccc3)nc2C#N)CC1`, the figure is 16.3%.

For the molecule `O=c1c(-c2ccc3c(c2)OCCO3)c(C(F)(F)F)oc2cc(O)cc(O)c12`, the inhibition is 24.6% (active). As for `C=CCOC(=O)c1[nH]c2c(c1C)C(=O)CC(c1ccco1)C2` (centres undefined), the figure is 9.27%. For `Cc1ccc(C(=O)NCc2ccc(Cl)c(Cl)c2)o1`, the inhibition is 7.75%.

As for `CCOC(=O)C(NC(=O)c1ccccc1Cl)(Nc1ccc(C)c(C)c1)C(F)(F)F` (centres undefined), the inhibition is 3.71%.

With `O=C(COc1ccccc1)Nc1ccc([N+](=O)[O-])cc1`, the inhibition was 3.2%. As for `COc1cccc2c(=O)c3cccc(N)c3[nH]c12`, the figure is 17.7%. As for `Cc1ccnc2nc(C(=O)Nc3ccc(S(=O)(=O)N4CCCC4)cc3)nn12`, the figure is -4.02%; as for `CN(C)CCCN1C(=O)c2oc3ccccc3c(=O)c2C1c1cccs1` (centres undefined), 10.7%.
